Assay outcomes from PubChem BioAssay.
L3MBTL1 block – blocks human L3MBTL1 | AID 485360 | AlphaScreen L3MBTL1–H3K9me1 peptide binding | hit rate 0.66% among 230,000 | Potency, µM (highest dose often 57.1 µM), for the others: at the highest dose activity, negative = inhibition, usual class: inhibitors | Q9Y468; further: on the % scale 0 is the no-effect control and ±100 the full control effect; nearly all actives have a fitted effect of over 60% in size
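Displacement of a biotinylated histone H3(1-15) peptide monomethylated at Lys9 (75 nM) from L3MBTL1 (50 nM) was measured by AlphaScreen after a 30 min room-temperature compound incubation; cefsulodin titration served as intraplate control.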
BAZ2B inh – BAZ2B (human) inhibition. Q9UIF8. AlphaScreen BAZ2B-H3K14Ac peptide displacement. Potency, µM (top dose mostly 114 µM), inactives show at the top dose activity change, negative = inhibition, actives largely listed as inhibitors. hit rate 4.4% among 360,000. AID 504333; further: on the % scale 0 is the no-effect control and ±100 the full control effect; nearly all actives have a fitted effect of over 60% in size
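AlphaScreen luminescence quantifies BAZ2B engagement of H3K14Ac peptide; the protein and biotinylated peptide are both at 50 nM final, buffer PBS pH 7.4 with 0.01% Tween-20, all steps at room temperature.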
JMJD2A Tudor inh – JMJD2A Tudor domain (human) inhibition; hit rate 4.4% among 390,000; Potency, µM (highest dose often 114 µM), without a hit: top-dose activity change, negative = inhibition, usual class: inhibitors; AlphaScreen JMJD2A-Tudor / H3K4me3 peptide binding; further: on the % scale 0 is the no-effect control and ±100 the full control effect; nearly all actives have a fitted effect of over 50% in size
VDR inh – vitamin D3 receptor (human) inhibition. P11473. VDR-SRC2-3 peptide fluorescence polarization, 2 h. Potency, µM, for inactives: max response, negative = inhibition, usual class: inhibitors. hit rate 0.93% among 400,000. AID 504847; further: on the % scale 0 is the no-effect control and ±100 the full control effect
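Compounds are added to VDR with labelled SRC2-3 coactivator peptide and held 2 h at room temperature. Inhibition of the VDR–peptide interaction is then read as a change in fluorescence polarization.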
HP1b chromo inh – inhibitors of HP1-beta chromodomain binding to methylated histone tails; Potency, µM (titrated, usually from 114 µM), without a hit: at the top dose activity change, negative = inhibition, actives largely listed as inhibitors; AID 540317; AlphaScreen HP1-beta / biotin-H3K9me3 peptide binding; P83916; hit rate 0.56% among 390,000; further: nearly all actives have a fitted effect of over 70% in size
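AlphaScreen: HP1-beta (50 nM) preformed 30 min with biotin-H3(1-18)K9me3 peptide (50 nM) in PBS pH 7.4, 0.01% Tween-20. Compound added for 30 min at RT, then streptavidin donor/nickel chelate acceptor beads (10 ug/mL) for 30 min.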
PLK1 PBD block – PLK1 (human) polo-box domain binding inhibition. P53350. Plk1 PBD binding of FITC phosphopeptide, fluorescence polarization. hit rate 2.8% among 360,000. Potency, µM, without a hit: max response, negative = inhibition, hits mostly inhibitors. AID 720504; further: series mostly up to about 57 µM; on the % scale 0 is the no-effect control and ±100 the full control effect; nearly all actives have a fitted effect of over 65% in size
Target sequence (P53350 whole entry, looked up, the tested form may be a part): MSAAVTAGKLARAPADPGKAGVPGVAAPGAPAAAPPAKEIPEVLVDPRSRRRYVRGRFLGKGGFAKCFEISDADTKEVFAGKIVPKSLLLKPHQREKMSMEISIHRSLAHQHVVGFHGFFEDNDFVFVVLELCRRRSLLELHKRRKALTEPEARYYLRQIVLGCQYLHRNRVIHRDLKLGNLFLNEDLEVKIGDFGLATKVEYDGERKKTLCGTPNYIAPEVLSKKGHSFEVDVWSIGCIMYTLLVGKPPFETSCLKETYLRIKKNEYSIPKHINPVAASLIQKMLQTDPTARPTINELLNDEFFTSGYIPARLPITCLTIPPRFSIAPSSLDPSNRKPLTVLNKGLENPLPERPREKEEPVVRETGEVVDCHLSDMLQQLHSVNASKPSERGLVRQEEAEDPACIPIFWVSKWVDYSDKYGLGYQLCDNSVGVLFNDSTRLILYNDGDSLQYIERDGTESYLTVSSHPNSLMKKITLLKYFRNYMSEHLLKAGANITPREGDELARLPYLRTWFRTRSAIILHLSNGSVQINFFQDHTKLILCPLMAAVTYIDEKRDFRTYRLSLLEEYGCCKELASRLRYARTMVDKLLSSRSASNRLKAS
The depositor's hits bear a star; u = inconclusive; x = no result given; [ ] = remark or other dose. Sampled rows, rich in hits. Any-hit rate of the full collection: about 6.9%. The call rests on the fitted dose curve; in most records, active means well fitted curve in the direction sought with a large enough effect; inconclusive means small, poorly fitted or top-dose-only effect, or another doubt; inactive means no such curve, though single readings can be large; an effect the other way counts as inactive or inconclusive. Potency means the concentration at half of the fitted maximal effect.

SMILES	L3MBTL1 block	BAZ2B inh	JMJD2A Tudor inh	VDR inh	HP1b chromo inh	PLK1 PBD block
Cn1nnnc1Sc1ncnc2scc(-c3cccc([N+](=O)[O-])c3)c12	x	x	-27%	x	x	x
O=C(NCc1ccncc1)C1CCCCC1	x	-2%	u	-26%	u	27µM*
COc1ccc(C(=O)Nc2ccc(Cl)cc2C(=O)N2CCCC(C)C2)cc1OC (centres undefined)	0%	10%	-10%	-15%	-8%	1%
CNCCCOc1ccc(C(C)(C)c2ccccc2)cc1	x	79µM*	x	x	x	x
COc1ccc(N/C(C)=C/C(=O)c2ccccc2)cc1	-4%	u	u	-7%	u	-11%
COCC(C)n1c(C)cc(C(=O)COC(=O)CN=C2NS(=O)(=O)c3ccccc32)c1C (centres undefined)	-2%	u	-34%	-13%	-13%	-4%
COc1ccc(C(=O)NCCc2cn3ccccc3n2)cc1	-11%	-6%	-7%[11.4 µM]	u	15%	30µM*
Cc1cc(C)c(NC(=O)Cn2c(=O)n(Cc3ccc(C(=O)NCc4ccco4)cc3)c(=O)c3sccc32)c(C)c1	x	50µM*	-4%	16%	63%	x
O=C(N/N=C/c1ccccn1)c1cc(-c2ccncc2)nc2ccccc12	-8%	79µM*	-1%	0%	40%	-4%
Cc1ccc2oc(C(=O)Nc3ccc(S(=O)(=O)Nc4ncccn4)cc3)cc(=O)c2c1	x	1%	-8%	12%	47%	x
Cc1cccc(-c2nnc3n(CCc4ccccc4)c(=O)c4ccccc4n23)c1	x	1%	-18%	8%	18%	x
CNC(=O)C1Cc2c(-c3ccccc3Oc3ccccc3)ccnc2O1 (centres undefined)	x	x	x	x	x	-12%
O=C1c2ccccc2NC(c2ccc(O)c(O)c2)N1c1ccccc1Cl (centres undefined)	x	40µM*	-18%	-4%	-5%	-7%
Cc1ccc(NC(=S)NNC(=O)Nc2ccccc2)cc1	-10%	-31%	-11%[11.4 µM]	4%	19%	-20%
CC(C)n1ncc2c(C(=O)O)cc(C3CC3)nc21	12%	-1%	u	u	11%	30µM*
C[C@H](NC(=O)c1nc[nH]c1C(=O)NCC(=O)OC(C)(C)C)C(=O)OC(C)(C)C	x	u	-26%	-15%	23%	-11%
O=c1c2ccccc2cnn1Cc1n[nH]c(=S)n1-c1ccccc1Cl	6%	-29%	32µM*	-1%	40%	-9%
O=C(Nc1ccc2nc3n(c(=O)c2c1)CCCCC3)C(=O)N1CCN(c2ccc(F)cc2)CC1	x	-20%	20µM*	u	u	6.7µM*
N#Cc1cc([N+](=O)[O-])c2sc(C(N)=O)[n+]([O-])c2c1	x	x	x	5%	x	x
C=CCn1cc(/C=N/Nc2nc3ccccc3[nH]2)c2ccccc21	-21%	40µM*	40µM*	-8%	u	-8%
O=C(Nc1ccccc1C(F)(F)F)c1c(F)cccc1Cl	2%	-6%	-14%	-17%	-8%	30µM*
O=C(c1cccs1)N1CCN(C2CCN(Cc3ccccc3)CC2)CC1	16%[11.4 µM]	-2%	6%	14%	22%	-3%
Cc1nn(-c2ncc(C(F)(F)F)cc2Cl)c(=O)n1-c1ccc(F)cc1	17%	-12%	50µM*	-1%	10%	u
NCC(O)CC(=O)O (centres undefined)	x	x	x	-1%	x	x
COc1ccccc1CNCc1cc(OC)c(OC)c(OC)c1	x	79µM*	40µM*	14%	71µM*	-4%
SMILES	L3MBTL1 block	BAZ2B inh	JMJD2A Tudor inh	VDR inh	HP1b chromo inh	PLK1 PBD block
CCn1c(CN2CCC(C)CC2)nc2cc(NC(=O)c3ccc([N+](=O)[O-])cc3)ccc21	x	-2%	-12%	13%	20%	x
COC(=O)C1[C@@H](OC)C(OC(=O)COc2ccc(OC)cc2)C[C@@H]2CN3CCc4c([nH]c5cc(OC)ccc45)[C@H]3C[C@H]12 (some centres undefined)	x	x	x	-4%	x	x
COc1ccc(OC)c(S(=O)(=O)N(C(C)=O)c2ccc3oc(=O)sc3c2)c1	x	-20%	1%	-15%	62%	2%
Cc1cc(C)c(C(=O)COc2cccnc2[N+](=O)[O-])cc1C	x	50µM*	56µM*	u	3%	u
Nn1c(Cc2cccc3ccccc23)nnc1SC1CCOC1=O (centres undefined)	x	-37%	89µM*	-4%	37%	-14%
CCOc1ccccc1CNC(=O)c1cc2oc3ccccc3c2n1C	x	-30%	u	-7%	-8%	5%
CCC(C)NC(=O)CSc1nc2cc3c(cc2c(=O)n1CCCCCC(=O)NCc1ccc2c(c1)OCO2)OCO3 (centres undefined)	x	0%	-10%	18%	55%	x
CC1CCc2c(sc3ncnc(SCC(=O)N(C)C4CCS(=O)(=O)C4)c23)C1 (centres undefined)	2%	x	-11%	-6%	44%	27µM*
O=C(C=Cc1ccco1)c1ccc([N+](=O)[O-])cc1	x	x	u	u	u	-13%
COc1ccc(-c2csc3ncnc(Nc4ccc(OC)c(OC)c4)c23)cc1	x	-31%	u	11%	-1%	x
CC1CC(C)CN(S(=O)(=O)c2ccc3c(c2)CC(C)N3C(=O)C2CC2)C1 (centres undefined)	x	u	14%	3%	35%	-3%
O=S(=O)(Nc1nc(-c2sccc2Cl)cs1)c1cc(Cl)ccc1Cl	-2%	50µM*	50µM*	u	u	17µM*
CCOC(=O)c1oc2ccc(CNCCO)c(Cl)c2c1C	-7%	10%	-5%[57.1 µM]	-16%	2%	-10%
CCOC(=O)C1(CCOc2ccccc2)CCN(Cc2cc(OC)c(O)c(OC)c2)CC1	-2%	-33%	u	-16%	-25%	u
Cc1cccc(NC(=O)CSC2=NN3CCCC(=O)N=C3S2)c1C	2%	50µM*	u	-14%	2%	-11%
Cc1cccc(-n2c(=O)c3ccccc3n3c(=S)[nH]nc23)c1C	x	-15%	25µM*	6%	-16%	-15%
CC(=O)c1ccc(NC(=O)COC(=O)c2ccccc2Nc2ccccc2)cc1	6%	4%	-21%[57.1 µM]	u	11%	27µM*
Cc1ccc(C)c(CNC(=O)c2ccc3c(c2)nc2n3CCC(C)C2)c1 (centres undefined)	x	1%	-13%	12%	25%[57 µM]	x
Cn1c(=O)n(C)c2cc([N+](=O)[O-])c(N3CCN(C(=O)c4ccccc4Cl)CC3)cc21	6%	50µM*	-13%	-5%	11%	-1%
